Source: PubChem (Johns Hopkins Ion Channel Center)
An excerpt weighted towards active compounds, which were near 1.6% of everything screened.
KCNQ2 pot: potentiators of rat KCNQ2 potassium channel | Potassium voltage-gated channel subfamily KQT member 2 (Rattus norvegicus), O88943 | CHO-K1 KCNQ2, FluxOR thallium flux fluorescence; stronger effect = higher value | B-score at 10 µM | 0.54% of 310,000 active;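 active = fluorescence ratio B-score at least 3 SD of library B-scores, with initial fluorescence B-score within 3 of them, cut at about 5.3 in these data; same plate scores as AID 2156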;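 also: B-score of peak minus minimum over baseline fluorescence ratio after K+ and Tl+ stimulus; positive B-score means potentiation of KCNQ2 with more thallium influx and brighter signal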
KCNQ2 inh: rat KCNQ2 potassium channel inhibitors, primary screen, cell-based, CHO-K1, FluxOR thallium flux, B-score; Potassium voltage-gated channel subfamily KQT member 2 (Rattus norvegicus), O88943; 20 min; stronger effect = lower value; B-score at 10 µM; 1.1% of 310,000 active;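 active = fluorescence ratio B-score at most minus 3 library SDs, with starting brightness B-score within 2 library SDs, cut at about -5.5 in these data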
Kir21 confirm: mouse Kir2.1 channel blockers, retest, confirmation, cell-based, FluxOR thallium flux, duplicate; shares compounds with KCNQ2 pot; Kir2.1-expressing cells, FluxOR thallium flux fluorescence; stronger effect = lower value; Tl flux remaining, % of negative control (stronger effect = lower value), % at 10 µM; 41% of 2,300 active;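 active = Primary-screen hit whose thallium flux fell at least 3 control SD below untreated wells in both duplicates, with normal baseline fluorescence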;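 also: 0% = blank wells without stimulus and 100% = stimulated no-compound controls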
HEK293 Tl flux: counter-screen for Kir2.1 inhibitors: effect in parental HEK293 cells; shares compounds with KCNQ2 pot; FluxOR thallium flux fluorescence; 0% = unstimulated blank wells; FluxOR signal as % of negative control (100 = no effect), % at 10 µM; 19% of 2,300 active; AID 2105;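 active = dye signal at least 3 control SD above or below untreated wells in both duplicates, raw fluorescence within 3, either direction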;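 also: percent is based on the flux ratio of peak minus minimum fluorescence over baseline F0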
CHO-K1 ctr: nonspecific thallium flux increase in parental CHO-K1, confirmation, counter-screen for KCNQ2 potentiator project, cell-based, FluxOR thallium flux, duplicate; activity increase over 3SD of controls, % at 10 µM; AID 2282, 2010; 43% of 1,200 active; parental CHO-K1 cells, FluxOR thallium flux fluorescence; zero = vehicle mean+3SD, 100% = vehicle-minus-blank window; shares compounds with KCNQ2 pot;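 active = signal rise of at least 3 SD above the untreated control mean, in both duplicate wells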;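 also: counter screen of KCNQ2 potentiator hits so any rise reflects channel-independent effects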
KCNQ1 sel pot: human KCNQ1 channel potentiation off-target, confirmation, selectivity assay for KCNQ2 potentiator project, cell-based, CHO, FluxOR thallium flux. shares compounds with KCNQ2 pot. CHO KCNQ1 stable, FluxOR thallium flux fluorescence; beyond 3SD, as % of vehicle-control signal. activation over 3SD threshold, % at 10 µM. 28% of 1,200 active. AID 2283, 2010;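 active = fluorescence ratio rise of at least 3 SD of vehicle wells above their mean, in both replicate wells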;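 also: 0% = vehicle mean plus 3 SD and 100% = vehicle minus unstimulated blank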
KCNQ2 pot confirm: rat KCNQ2 channel potentiators, confirmation, cell-based, CHO, FluxOR thallium flux, duplicate. shares compounds with KCNQ2 pot. CHO-KCNQ2 cells, FluxOR thallium flux fluorescence. potentiation, less the hit threshold, % at 10 µM. 68% of 1,200 active. AID 2287, 2010;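 active = fluorescence ratio rising 3 SD or more over the vehicle control mean in both replicates, plus primary screen hit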;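 also: peak minus minimum thallium fluorescence divided by baseline after K/Tl stimulus; 0% = vehicle mean plus 3 SD and 100% = vehicle minus unstimulated blank difference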
Kir2-1 sel: mouse Kir2.1 channel activation off-target, confirmation, selectivity assay for KCNQ2 potentiator project, cell-based, HEK293, FluxOR thallium flux; HEK293 Kir2.1, FluxOR thallium flux fluorescence; shares compounds with KCNQ2 pot; 2% of 1,200 active; activity over 3SD threshold, % at 10 µM; AID 2345, 2010;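 active = fluorescence ratio rise of at least 3 SD above the vehicle-control mean, seen in both replicates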;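 also: 0% = vehicle mean plus 3 SD and 100% = vehicle minus no-stimulus blank window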
KCNQ2 W236L pot: potentiators of retigabine-insensitive KCNQ2 W236L, mechanism study for KCNQ2 potentiator project, cell-based, rat KCNQ2 W236L, CHO, automated patch clamp. shares compounds with KCNQ2 pot. 10% of 940 active. AID 2558, 2010. automated patch clamp current. current increase over 3SD of negative controls (%), stronger effect = higher value, % at 25 µM;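 active = current increase at least 3 SD of the untreated controls above them in both duplicate recordings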
Target sequence (O88943 whole entry W236L, looked up): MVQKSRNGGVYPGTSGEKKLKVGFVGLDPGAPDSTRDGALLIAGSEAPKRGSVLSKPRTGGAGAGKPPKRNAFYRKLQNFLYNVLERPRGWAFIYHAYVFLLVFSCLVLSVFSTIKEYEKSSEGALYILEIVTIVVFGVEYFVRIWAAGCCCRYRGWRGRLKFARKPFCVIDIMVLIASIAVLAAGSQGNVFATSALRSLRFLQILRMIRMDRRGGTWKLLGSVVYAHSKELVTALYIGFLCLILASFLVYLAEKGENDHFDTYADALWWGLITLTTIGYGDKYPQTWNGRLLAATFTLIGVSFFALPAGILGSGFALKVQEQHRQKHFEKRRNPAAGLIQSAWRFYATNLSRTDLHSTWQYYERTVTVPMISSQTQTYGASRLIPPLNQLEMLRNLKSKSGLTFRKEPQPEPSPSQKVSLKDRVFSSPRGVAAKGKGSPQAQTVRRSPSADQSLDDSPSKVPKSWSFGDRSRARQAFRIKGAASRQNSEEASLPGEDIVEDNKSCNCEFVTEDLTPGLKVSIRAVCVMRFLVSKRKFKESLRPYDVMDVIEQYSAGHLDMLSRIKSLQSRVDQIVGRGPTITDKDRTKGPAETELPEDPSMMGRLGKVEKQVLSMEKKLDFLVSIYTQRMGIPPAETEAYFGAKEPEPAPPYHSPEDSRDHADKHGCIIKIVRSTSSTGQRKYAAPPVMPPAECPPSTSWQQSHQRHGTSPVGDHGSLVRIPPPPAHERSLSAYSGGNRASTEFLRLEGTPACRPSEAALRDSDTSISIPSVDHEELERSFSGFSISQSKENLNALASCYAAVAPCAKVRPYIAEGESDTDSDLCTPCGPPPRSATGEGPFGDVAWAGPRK
Numbers without * were called inactive; i = inactive; / = not tested or not shown.

SMILES	KCNQ2 pot	KCNQ2 inh	Kir21 confirm	HEK293 Tl flux	others
OC(COc1c(F)cc(Br)cc1F)CN1CCc2ccccc2C1 (centres undefined)	/	i	26.0%*	i
Cc1nc2c(C(=O)NCc3ccccc3Cl)c[nH]n2c(=O)c1Cl	/	i	/	/
COc1cccc(C(=O)NCC(c2cccs2)N2CCc3ccccc32)c1 (centres undefined)	/	i	/	/
CN(C)c1ccc(/C=C/c2ccc3ccccc3[n+]2C)cc1	/	i	i	i
CC(=O)c1ccc(N(C(=O)CNC(=O)c2cccs2)C(C(=O)NCC2CCCO2)c2ccccc2)cc1 (centres undefined)	0.47	i	/	/
CCOc1ccc(N2CC(C(=O)N3CCc4ccccc43)CC2=O)cc1 (centres undefined)	/	i	/	/
COc1ccccc1C(=O)NNC(=O)C(=O)Nc1ccc(C)c(Cl)c1	28*	i	i	312.0%*	CHO-K1 ctr=77.8*;KCNQ1 sel pot=-8.6;KCNQ2 pot confirm=53.5*;Kir2-1 sel=-26.6;KCNQ2 W236L pot=i
Cc1ccc2c(C)c(C(=O)NCCN3CCCC(O)C3)oc2c1C (centres undefined)	0.72	i	/	/
CCN(CC(=O)NCc1ccc(F)cc1)C(=O)c1cccnc1SC	2.31	i	/	/
Cn1c(=O)c2c(nc(Cl)n2CC(=O)NC2(C#N)CCCCC2)n(C)c1=O	0.13	i	/	/
COC(=O)c1c(NC(=O)c2cccnc2Cl)sc(C(=O)N(C)C)c1C	/	i	/	/
CCOC(=O)N1CCN(C(=O)CN(c2ccc(OC)cc2)S(C)(=O)=O)CC1	26.6*	i	i	i	CHO-K1 ctr=15.1*;KCNQ1 sel pot=-11.7;KCNQ2 pot confirm=-24.3;Kir2-1 sel=-36.5
O=C(Cc1ccc([N+](=O)[O-])cc1)N/N=C/c1ccc([N+](=O)[O-])o1	/	i	/	/
CCOc1ccccc1-n1c(SCC(=O)N2CCOCC2)nc2ccccc2c1=O	0.41	i	/	/
O=C(O)C(Cc1ccccc1-c1ccccc1)C(=O)O	/	i	/	/
O=C(Nc1nc2ccccc2[nH]1)NC1CCCCC1	0.43	i	/	/
O=C(OC1CCCCC1)c1ccc(NC(=O)c2ccco2)cc1	2.39	i	/	/
CCCCc1nc(SCC(=O)N2CCCC2)c2c(=O)n(C)c(=O)n(C)c2n1	8.17*	i	i	i	CHO-K1 ctr=-22.1;KCNQ1 sel pot=-11.1;KCNQ2 pot confirm=37.9*;Kir2-1 sel=-34.3;KCNQ2 W236L pot=i
Clc1ccc(OCCOCCNCc2ccccc2)cc1Cl	/	i	22.5%*	i
COc1ccccc1Nc1nc(N)nc(CSC(=S)N2CCCCC2)n1	/	i	/	/
COc1cc(C(=O)NCC(=O)Nc2ccc(F)c(F)c2)ccc1OCC(=O)N1CCOCC1	/	i	/	/
N#Cc1c(NCCN)nc(-c2ccccc2)c2c1CCCC2	/	i	45.5%*	i
Cn1c(=O)c2c(ncn2CC(=O)N/N=C/c2ccc(Br)s2)n(C)c1=O	0.92	i	/	/
Cc1cccc(/C=N/n2c(COc3ccccc3)n[nH]c2=S)c1	6.02*	i	i	158.5%*	CHO-K1 ctr=-8.4;KCNQ1 sel pot=-13.6;KCNQ2 pot confirm=0.0*;Kir2-1 sel=-38.4;KCNQ2 W236L pot=i
O=S(=O)(c1cc(F)ccc1F)N1CCC2(CC1)OCCO2	/	i	/	/
SMILES	KCNQ2 pot	KCNQ2 inh	Kir21 confirm	HEK293 Tl flux	others
CC(C)(C)n1nc2c(c1NC(=O)Cc1ccc(F)cc1)CSC2	14.3*	i	i	i	CHO-K1 ctr=1.6*;KCNQ1 sel pot=-15.7;KCNQ2 pot confirm=83.9*;Kir2-1 sel=-45.5;KCNQ2 W236L pot=i
O=C(O)c1cc(NN=Nc2cccc([N+](=O)[O-])c2)cc([N+](=O)[O-])c1	2.56	i	/	/
O=C(O)CN1C(=O)/C(=C2\C(=O)N(Cc3ccccc3Cl)c3ccccc32)SC1=S	6.15*	i	i	i	CHO-K1 ctr=-10.9;KCNQ1 sel pot=-11.0;KCNQ2 pot confirm=-21.1;Kir2-1 sel=-42.2
Cc1cc(Cl)c(S(=O)(=O)N2CCCC2)cc1OCC(=O)NC1CCCCC1	27.4*	i	i	139.0%*	CHO-K1 ctr=-16.8;KCNQ1 sel pot=-4.9;KCNQ2 pot confirm=132.9*;Kir2-1 sel=-48.1;KCNQ2 W236L pot=i
O=[N+]([O-])c1nn(-c2ccc3c(c2)OCCO3)n(O)c1=NC1CCCCC1	0.86	i	/	/
Nc1c(Cl)cc(-c2csc(N3CCCC3c3nc4cc(Cl)c(N5CCCCC5)cc4n3CCOCCO)n2)cc1Cl (centres undefined)	6.28*	i	i	i	CHO-K1 ctr=3.5*;KCNQ1 sel pot=-22.5;KCNQ2 pot confirm=-10.8;Kir2-1 sel=-23.9;KCNQ2 W236L pot=i
Cc1cccc2c(C(=O)O)c3cccc(C)c3nc12	0.8	i	/	/
Cc1c(Cl)cccc1Nc1ccccc1C(=O)O	/	i	/	/
CCOC(=O)c1c(C)[nH]c(C(=O)OCC(=O)Nc2cc(C)nn2-c2ccccc2)c1C	/	i	/	/
CC1CCC(C(C)C)C(OC(=O)C[n+]2cc(-c3ccc(Cl)cc3)n3c2CCC3)C1 (centres undefined)	0.19	i	/	/
O=C(CCCn1nnnc1CN1CCOCC1)N1CCC(c2ccccc2Cl)C1 (centres undefined)	/	i	/	/
Cn1c(C(=O)O)c(S(=O)(=O)c2ccc(Cl)cc2)c2ccccc21	/	i	/	/
COc1ccc(C(=O)CC(c2ccccc2)C2C(=O)CCCC2=O)cc1 (centres undefined)	0.02	i	/	/
COc1cc(NS(=O)(=O)c2ccc(Nc3nc(-c4ccccc4)cs3)cc2)nc(OC)n1	1.82	i	i	i
CCOC(=O)c1c(NS(=O)(=O)Cc2ccccc2)sc2c1CCCC2	/	i	i	337.5%*
c1ccc(-c2nnc(C3CC(c4ccncc4)=NO3)o2)cc1 (centres undefined)	0.19	i	/	/
CCCC(Oc1ccc(Br)cc1)c1nc2c3cc(OC)c(OC)cc3nc(=S)n2[nH]1 (centres undefined)	/	i	/	/
O=C(Nc1ccccn1)c1cc2ccccc2cc1O	/	i	/	/
COc1cccc(C(=O)Nc2cccc3ccccc23)c1	/	i	/	/
CC1CC(C)CN(C(=O)Cn2cc(C=O)c3ccccc32)C1 (centres undefined)	0.02	i	/	/
CCCN(c1nc(C)cc(OC)n1)S(=O)(=O)c1ccccc1	/	i	50.0%*	i
Cc1cc(Cl)c(S(=O)(=O)N2CCN(c3ccc(F)cc3)CC2)cc1OCC(=O)NC1CCCCC1	16.3*	i	i	i	CHO-K1 ctr=52.7*;KCNQ1 sel pot=-11.4;KCNQ2 pot confirm=60.3*;Kir2-1 sel=-39.4;KCNQ2 W236L pot=i
